“And” between values parts separate entries of the source, which are not always exact repeats. Identical values can stand only once. Records with an inconclusive call do not appear. Values without a mark were called inactive. The source made the active and inactive calls. Calls come from the whole dose curve; as a rule, active = well fitted curve in the direction sought with a large enough effect; inconclusive = small, poorly fitted or top-dose-only effect, or another doubt; inactive = no such curve, though single readings can be large; an effect the other way counts as inactive or inconclusive.
Assay: Primary qHTS for inhibitors of nuclear receptor binding SET domain protein 2 (NSD2) in an isogenic RCH-ACV NSD2 p.E1099K mutant (9B) (AID 1645876)
Conditions: RCH-ACV NSD2 E1099K (9B) viability, CellTiter-Glo, 72 h; series mostly up to 44.9 µM; activity change, negative = viability loss: at the top concentration
% is set by controls: 0 for no effect and ±100 for the full control effect; potency is the fitted concentration of half-maximal effect.
Note: nearly all actives have a fitted effect of over 70% in size.

Compound	activity change, negative = viability loss	Potency
Nc1nc2c(cnn2CCCc2ccc(O)cc2)c2nc(-c3ccco3)nn12	-4.95%	
Cc1csc(N(C(=O)CSc2ccc(-c3ccccc3)nn2)C2CC2)n1	-6.01%	
COc1cc2c(cc1NS(=O)(=O)c1ccc(Br)cc1C)n(C)c(=O)n2C		7.28 µM (active)
CC(C)(C)c1ccc(C(=O)Nc2cn3cc(-n4ccnc4)ccc3n2)cc1	-24.6%	
C#CCOc1ccc2c(c1)c(-c1ccc(C(C)C)cc1)nc(=O)n2C(C)C		8.17 µM (active)
COc1cc2c(cc1OCCCN1CCCC1)N=C(N)C21CCC1	-13.1%	
CN(C)C(=O)C(=O)c1cn(C)c2cc(Cl)c(C(=O)N3CCC(Cc4ccc(F)cc4)CC3)cc12		23 µM (active)
CCn1c(=O)c(-c2ccc(-c3cncs3)cc2Cl)cc2cnc(Nc3ccc(N4CCN(C)CC4)cc3)nc21		2.31 µM (active)
COC(=O)c1ccc(N2CCN(C)CC2)c(NC(=O)c2cccc(OC)c2)c1	-11.7%	
CCN(CC)C(=O)c1ccc(Nc2nc(OCC3CCCCC3)c3[nH]cnc3n2)cc1		3.65 µM (active)
CN(c1ccc(NC(=O)Nc2ccccc2)cc1)S(=O)(=O)c1cnn(-c2ccc(F)cc2)c1		20.5 µM (active)
CN(C)Cc1ccc(-c2cnn3c(-c4cccc(NC(=O)c5cccc(C(F)(F)F)c5)c4)ccnc23)cc1		3.65 µM (active)
Cc1cc(F)ccc1[C@H]1C[C@@H](N2CCN3C(=O)CC[C@H]3C2)CCN1C(=O)N(C)[C@H](C)c1cc(C(F)(F)F)cc(C(F)(F)F)c1		23 µM (active)
Oc1ccc(-c2cnc3ccc(NCc4ccco4)nn23)cc1		1.83 µM (active)
COc1ccc(Oc2c(Cl)cnn(-c3cc(C)cc(C)c3)c2=O)cc1		11.5 µM (active)
COCCCNC(=O)c1ccc(Cn2c(=O)c3ccccc3n(Cc3ccc(C(C)C)cc3)c2=O)cc1	-15%	
O=C(NCCN1CCOCC1)c1cc2c(Oc3ccc(NC(=O)C4(C(=O)Nc5ccc(F)cc5)CC4)cc3)ccnc2[nH]1		23 µM (active)
COc1ccc(N2CCN(C(=O)c3cc4c(s3)-c3ccccc3S(=O)(=O)C4)CC2)cc1	3.49%	
CC(C)(C)c1ccc(-c2nc3c(N4CCN(Cc5ccc6nccnc6c5)CC4)cccc3[nH]2)cc1		9.16 µM (active)
CC(C)(C)Sc1c(CC(C)(C)C(=O)O)n(Cc2ccc(Cl)cc2)c2ccc(OCc3ccc4ccccc4n3)cc12		inactive
CCCc1cc(C)[nH]c(=O)c1CNC(=O)c1cc(-c2ccc(N3CCN(C(C)C)CC3)nc2)cc2c1cnn2C(C)C		11.5 µM (active) and 7.42 µM (active)
COc1cc(OC)c2c(=O)[nH]c(-c3cc(C)c(OCCO)c(C)c3)nc2c1		12.9 µM (active) and 14.8 µM (active)
COc1cc2ncnc(Nc3ccc(O)c(Br)c3)c2cc1OC		11.6 µM (active) and 10.5 µM (active)
Cn1ncnc1[C@@H]1c2n[nH]c(=O)c3cc(F)cc(c23)N[C@H]1c1ccc(F)cc1		20.5 µM (active)
Cc1cc2occ(CN(C)CCN(C)Cc3cn(-c4cccc(C(F)(F)F)c4)c4ccccc34)c(=O)c2cc1C		7.28 µM (active)
CC(C)n1nc(C#Cc2ccccc2)c2c(N)ncnc21		1.83 µM (active)

Assay: Primary qHTS for inhibitors of nuclear receptor binding SET domain protein 2 (NSD2) in an RCH-ACV wild type WT cells (2C) (AID 1645877)
Conditions: RCH-ACV (leukaemia line) NSD2 WT (2C) viability, CellTiter-Glo, 72 h; series mostly up to 44.9 µM; activity change, negative = cell killing: at the top concentration

Compound	outcome	Potency	activity change, negative = cell killing
C#CCNCc1cc2cc(OCc3ccccc3)ccc2[nH]1	inactive		
CN(C)C(=O)NC1(c2ccccc2)CCN(CCC[C@]2(c3ccc(Cl)c(Cl)c3)CCCN(C(=O)c3ccccc3)C2)CC1		2.9 µM (active)	
COc1cc(F)c(C(C)C)cc1-c1ccc(C(F)(F)F)cc1CN1C(=O)OC(c2cc(C(F)(F)F)cc(C(F)(F)F)c2)C1C (stereo not given)			-5.77%
CCn1c(=O)c(-c2ccc(Cl)cc2Cl)cc2cnc(Nc3ccc(N4CCNCC4)c(F)c3)nc21		728 nM (active) and 742 nM (active)	
Cc1cn2cc(C(=O)N(C)CCO)cc(NC3CCOc4cccc(C)c43)c2n1 (stereo not given)			-12.4%
C[C@@H](NC(=O)c1ccc(C#Cc2cccc(F)c2)cn1)C(C)(C)O			-21.5%
Cc1cc(C(=O)Nc2cc(Nc3ccc4c(/C=C/c5ccccn5)n[nH]c4c3)ccc2F)n(C)n1		9.16 µM (active) and 7.42 µM (active)	
Cc1cc(OCCCS(C)(=O)=O)cc(C)c1-c1cccc(COc2ccc3c(c2)OCC3CC(=O)O)c1 (stereo not given)			-26.7%
CCN1CCN(Cc2ccc(C(=O)Nc3ccc(C)c(Oc4ccc5c(c4)CC(=O)N5)c3)cc2C(F)(F)F)CC1		16.3 µM (active)	
COc1cc(CCc2cc(NC(=O)c3ccc(N4CC(C)NC(C)C4)cc3)n[nH]2)cc(OC)c1 (stereo not given)		10.3 µM (active)	
O=C(CCl)Nc1cccc(NC2=NS(=O)(=O)c3ccccc32)c1		6.61 µM (active)	
CCCC(Nc1nc(-c2ccc(NC(=O)NCC)c(OC)c2)ncc1C)c1cccnc1 (stereo not given)		0.115 µM (active)	
O=C(NCCCCN1CCN(c2cccc(Cl)c2Cl)CC1)c1cc2ccccc2s1		23 µM (active)	
Nc1nc2c(cnn2CCCc2ccc(O)cc2)c2nc(-c3ccco3)nn12			-1.63%
Cc1csc(N(C(=O)CSc2ccc(-c3ccccc3)nn2)C2CC2)n1			0.952%
COc1cc2c(cc1NS(=O)(=O)c1ccc(Br)cc1C)n(C)c(=O)n2C		7.28 µM (active)	
CC(C)(C)c1ccc(C(=O)Nc2cn3cc(-n4ccnc4)ccc3n2)cc1			-23%
C#CCOc1ccc2c(c1)c(-c1ccc(C(C)C)cc1)nc(=O)n2C(C)C		11.5 µM (active)	
COc1cc2c(cc1OCCCN1CCCC1)N=C(N)C21CCC1			-20.9%
CN(C)C(=O)C(=O)c1cn(C)c2cc(Cl)c(C(=O)N3CCC(Cc4ccc(F)cc4)CC3)cc12		23 µM (active)	

Compound	outcome	Potency	activity change, negative = cell killing
CCn1c(=O)c(-c2ccc(-c3cncs3)cc2Cl)cc2cnc(Nc3ccc(N4CCN(C)CC4)cc3)nc21		2.59 µM (active)	
COC(=O)c1ccc(N2CCN(C)CC2)c(NC(=O)c2cccc(OC)c2)c1			-16.8%
CCN(CC)C(=O)c1ccc(Nc2nc(OCC3CCCCC3)c3[nH]cnc3n2)cc1		1.83 µM (active)	
CN(c1ccc(NC(=O)Nc2ccccc2)cc1)S(=O)(=O)c1cnn(-c2ccc(F)cc2)c1		16.3 µM (active)	
CN(C)Cc1ccc(-c2cnn3c(-c4cccc(NC(=O)c5cccc(C(F)(F)F)c5)c4)ccnc23)cc1		4.09 µM (active)	
Cc1cc(F)ccc1[C@H]1C[C@@H](N2CCN3C(=O)CC[C@H]3C2)CCN1C(=O)N(C)[C@H](C)c1cc(C(F)(F)F)cc(C(F)(F)F)c1		14.5 µM (active)	
Oc1ccc(-c2cnc3ccc(NCc4ccco4)nn23)cc1		1.83 µM (active)	
COc1ccc(Oc2c(Cl)cnn(-c3cc(C)cc(C)c3)c2=O)cc1		4.09 µM (active)	
COCCCNC(=O)c1ccc(Cn2c(=O)c3ccccc3n(Cc3ccc(C(C)C)cc3)c2=O)cc1			-10.7%
O=C(NCCN1CCOCC1)c1cc2c(Oc3ccc(NC(=O)C4(C(=O)Nc5ccc(F)cc5)CC4)cc3)ccnc2[nH]1		12.9 µM (active)	
COc1ccc(N2CCN(C(=O)c3cc4c(s3)-c3ccccc3S(=O)(=O)C4)CC2)cc1	inactive		
CC(C)(C)c1ccc(-c2nc3c(N4CCN(Cc5ccc6nccnc6c5)CC4)cccc3[nH]2)cc1		11.5 µM (active)	
CC(C)(C)Sc1c(CC(C)(C)C(=O)O)n(Cc2ccc(Cl)cc2)c2ccc(OCc3ccc4ccccc4n3)cc12		inactive	
CCCc1cc(C)[nH]c(=O)c1CNC(=O)c1cc(-c2ccc(N3CCN(C(C)C)CC3)nc2)cc2c1cnn2C(C)C		11.5 µM (active) and 5.25 µM (active)	
COc1cc(OC)c2c(=O)[nH]c(-c3cc(C)c(OCCO)c(C)c3)nc2c1		10.3 µM (active) and 11.8 µM (active)	
COc1cc2ncnc(Nc3ccc(O)c(Br)c3)c2cc1OC		13 µM (active) and 14.8 µM (active)	
Cn1ncnc1[C@@H]1c2n[nH]c(=O)c3cc(F)cc(c23)N[C@H]1c1ccc(F)cc1		9.16 µM (active)	
Cc1cc2occ(CN(C)CCN(C)Cc3cn(-c4cccc(C(F)(F)F)c4)c4ccccc34)c(=O)c2cc1C		7.28 µM (active)	
CC(C)n1nc(C#Cc2ccccc2)c2c(N)ncnc21		3.25 µM (active)	
